For 13 molecules, growth results are on record in PubChem BioAssay (NCI).

The panel holds about 83,000 compounds, 20% with a hit somewhere; the sample as a whole holds those more often.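 Step 1: grow cells in 96-well plates. Step 2: add test compound at a single concentration. Step 3: incubate 48 h. Step 4: record percent growth.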 Values without a mark were called inactive. The source made the active and inactive calls. How the source made its calls: active means growth percent below 10; inactive means the rest.

Among the test systems are DU-145 prostate; K-562 leukemia; MALME-3M melanoma; MDA-MB-231 breast; RXF 393 renal; SF-268 CNS; SF-295 CNS; SF-539 CNS; UACC-257 melanoma; M14 melanoma.
Holding throughout (experiment): NCI-60 one-dose screen, 48 h (100 = growth as untreated, 0 = no growth, -100 = all killed)
Common to all, as to settings: 10 µM unless noted

For the molecule `O=C1C(Cl)=C(Oc2ccccc2)C(=O)c2ccccc21`, the growth was 122% in the assay with DU-145 prostate; 37.2% with K-562 leukemia; 76.3% in the assay with MALME-3M melanoma; 81.4% with MDA-MB-231 breast; 96.8% in the assay on RXF 393 renal; 79.3% in the assay with SF-268 CNS. Besides, the growth is 76.6% in the assay with SF-295 CNS, 75.2% in the assay on SF-539 CNS, 89.9% in the assay on UACC-257 melanoma and 96.2% in the assay with M14 melanoma.

As to `C#Cc1cccc(Nc2ncnc3ccc(-c4cnc(N)nc4)cc23)c1`, the growth in the assay with DU-145 prostate is 18.9%; with K-562 leukemia it was 53.2%; with MALME-3M melanoma it was 9.03% (active); with MDA-MB-231 breast it was 12.8%; with RXF 393 renal, -15.3% (active); in the assay on SF-268 CNS, 32.7%. Besides, the growth is 26.2% in the assay on SF-295 CNS, 32.4% in the assay with SF-539 CNS, 80.7% with UACC-257 melanoma and 36.8% in the assay on M14 melanoma.

Consider `CC(=O)[C@@H]1CCC=C2CC[C@]3(C)[C@@H](CC[C@@H]4[C@@]5(C)CCCNC(C)(C)[C@@H]5CC[C@]43C)[C@H]21`, for which the growth in the assay with DU-145 prostate is -36.8% (active); in the assay with K-562 leukemia it was -44.6% (active); in the assay with MALME-3M melanoma, -56.1% (active); in the assay with MDA-MB-231 breast, -76.5% (active); with RXF 393 renal it was -91.9% (active); in the assay with SF-268 CNS it was 12.3%. Further, the growth with SF-295 CNS is -84.7% (active); with SF-539 CNS it was 9.45% (active); in the assay on UACC-257 melanoma it was -67.4% (active); in the assay on M14 melanoma, -82.1% (active).

`O=C1N(Cc2ccccc2Cl)c2ccccc2C12NN=C(c1cccc(Cl)c1)S2` (stereo not given): the growth is -46.2% (active) in the assay on DU-145 prostate; 10.1% in the assay on K-562 leukemia; -23.6% (active) in the assay on MALME-3M melanoma; -4.77% (active) with MDA-MB-231 breast; -73% (active) in the assay with RXF 393 renal; 26.2% in the assay on SF-268 CNS. For the same molecule, the growth in the assay with SF-295 CNS was -44.9% (active); with SF-539 CNS, 6.32% (active); in the assay on UACC-257 melanoma, 18.9%; in the assay on M14 melanoma, 4.67% (active).

`C=C1C(=O)O[C@H]2[C@H]1CC/C(COC(=O)CCSCCC(=O)OC/C1=C/CC[C@@]3(C)O[C@H]3[C@H]3OC(=O)C(=C)[C@@H]3CC1)=C\CC[C@@]1(C)O[C@@H]21`: the growth in the assay with DU-145 prostate was 20.1%; in the assay with K-562 leukemia, 2.89% (active); in the assay with MALME-3M melanoma it was -13.7% (active); in the assay with MDA-MB-231 breast it was -52.1% (active); in the assay on RXF 393 renal, -95.3% (active); in the assay with SF-268 CNS, 24.2%. Besides, the growth was 62.7% with SF-295 CNS, -15.1% (active) in the assay on SF-539 CNS, -13.7% (active) in the assay with UACC-257 melanoma and -12% (active) in the assay on M14 melanoma.

For `CN(C)c1ccc(/C=C/C(=O)c2ccc(-n3cc(CN4CCN(c5cc6c(cc5F)c(=O)c(C(=O)O)cn6C5CC5)CC4)nn3)cc2)cc1`, the growth is 51.7% in the assay with DU-145 prostate; 21.9% in the assay on K-562 leukemia; 89.2% with MALME-3M melanoma; 65.3% in the assay with MDA-MB-231 breast; 45% in the assay on RXF 393 renal; 35.7% in the assay on SF-268 CNS. The growth in the assay with SF-295 CNS is 81.2%; with SF-539 CNS, 27.9%; with UACC-257 melanoma it was 88.3%; in the assay with M14 melanoma it was 60.9%.

For the molecule `COc1ccc(-c2nnc(-c3ccc4c(c3)nc(-c3ccncc3)n4C3CCCCC3)o2)cc1`, the growth is 68.5% with DU-145 prostate; 43.3% in the assay with K-562 leukemia; 82% with MALME-3M melanoma; 63.8% with MDA-MB-231 breast; 69.7% with RXF 393 renal; 66.7% in the assay on SF-268 CNS. For the same molecule, the growth in the assay with SF-295 CNS was 67.7%; in the assay with SF-539 CNS it was 70.3%; in the assay on UACC-257 melanoma it was 77.6%; in the assay on M14 melanoma it was 70.5%.

On to `CC(C)N1CN2C(=S)NC3C2N(C1)C(=S)N3C` (stereo not given), for which the growth with DU-145 prostate was 104%; in the assay on K-562 leukemia, 102%; in the assay with MALME-3M melanoma it was 105%; in the assay with MDA-MB-231 breast, 110%; with RXF 393 renal it was 105%; with SF-268 CNS, 96%. For the same molecule, the growth with SF-295 CNS was 98%; in the assay with SF-539 CNS it was 109%; with UACC-257 melanoma, 95%; in the assay on M14 melanoma, 105%.

On to `COc1ccc(-c2nn(-c3ccccc3)cc2/C=C2/SC(=S)N(C)C2=O)cc1`, for which the growth in the assay with DU-145 prostate is 90.7%; in the assay on K-562 leukemia, 56.9%; in the assay on MALME-3M melanoma it was 88.4%; with MDA-MB-231 breast, 63%; with RXF 393 renal it was 96.5%; in the assay with SF-268 CNS, 99.2%. The growth was 51.4% with SF-295 CNS, 70.3% with SF-539 CNS, 29.4% in the assay on UACC-257 melanoma and 97.3% in the assay on M14 melanoma.

Take `O=C(NCc1ccccc1)Nc1ccccc1CNc1nc(Nc2ccc(OCCN3CCCC3)cc2)ncc1Cl`: the growth in the assay with DU-145 prostate is 78.4%; with K-562 leukemia it was 64.5%; in the assay on MALME-3M melanoma it was 90.7%; in the assay with MDA-MB-231 breast it was 97%; in the assay on RXF 393 renal it was 79.4%; in the assay on SF-268 CNS, 83.2%. Moreover, the growth is 95.5% in the assay on SF-295 CNS, 92.4% in the assay on SF-539 CNS, 102% in the assay with UACC-257 melanoma and 99.7% with M14 melanoma.

As to `Nc1ncnc2c1N=C(c1ccc3c(c1)OCO3)CC(c1cccc(Nc3ccnc4cc(Cl)ccc34)c1)N2` (stereo not given), the growth with DU-145 prostate is 63.1%; in the assay with K-562 leukemia, 2.1% (active); in the assay on MALME-3M melanoma it was 97.3%; with MDA-MB-231 breast it was 70.1%; with RXF 393 renal it was 72.2%; in the assay on SF-268 CNS, 69.3%. Also, the growth in the assay with SF-295 CNS is 46.6%; in the assay on SF-539 CNS, 86.3%; in the assay with UACC-257 melanoma it was 59.3%; with M14 melanoma, 57.3%.

`Cc1cnc(C(=O)NNc2nc3sc4c(c3c(=O)n2C)C(C)CCC4)cn1` (stereo not given): the growth in the assay with DU-145 prostate is 7.49% (active); in the assay with K-562 leukemia, 6.51% (active); in the assay on MALME-3M melanoma, -22.3% (active); in the assay with MDA-MB-231 breast it was -3.01% (active); with RXF 393 renal, -12.6% (active); in the assay on SF-268 CNS, 5.92% (active). For the same molecule, the growth is 8.03% (active) in the assay on SF-295 CNS, -21.1% (active) in the assay with SF-539 CNS, -11.3% (active) in the assay with UACC-257 melanoma and -15.7% (active) in the assay on M14 melanoma.

Take `Nc1nc(=S)c2ncn(C3OC(COP(=O)(O)O)C(O)C3O)c2[nH]1` (stereo not given): the growth was 22.6% with DU-145 prostate; 13.7% with K-562 leukemia; 39.7% with MALME-3M melanoma; 38.7% with MDA-MB-231 breast; 13.9% in the assay on RXF 393 renal; 28.2% in the assay with SF-268 CNS. Further, the growth in the assay with SF-295 CNS is 19.9%; in the assay with SF-539 CNS it was 26.2%; with UACC-257 melanoma, 36.7%; in the assay on M14 melanoma, 14.6%.
